This note sets out measurements from ChEMBL document CHEMBL1961873, “Compounds: GSK PKIS; Assays: Nanosyn kinase panel” (2012).

For orientation: inhibition means the drop in the measured response relative to a control, in per cent.

SMILES strings stand for the structures.

Serine/threonine-protein kinase pim-1 (Homo sapiens), sequence (P11309 whole entry, looked up): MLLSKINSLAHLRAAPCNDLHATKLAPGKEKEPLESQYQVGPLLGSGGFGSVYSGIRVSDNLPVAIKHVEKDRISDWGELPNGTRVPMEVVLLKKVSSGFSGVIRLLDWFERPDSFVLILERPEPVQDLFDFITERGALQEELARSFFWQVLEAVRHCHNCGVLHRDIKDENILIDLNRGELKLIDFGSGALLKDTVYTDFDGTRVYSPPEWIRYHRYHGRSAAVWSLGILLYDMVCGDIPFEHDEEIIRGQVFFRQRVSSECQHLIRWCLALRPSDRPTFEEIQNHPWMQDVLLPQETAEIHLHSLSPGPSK

The first experiment concerns the target Serine/threonine-protein kinase pim-1 (Homo sapiens) (UniProt P11309). The settings on record: at 0.1 µM.
For `Cc1ccc(O)cc1Nc1ccnc2ccc(S(C)(=O)=O)cc12`, the inhibition worked out at 0.95%. Still for that read-out and setting: in the case of `COc1ccc(-c2nn3ncccc3c2-c2ccnc(Nc3cccc(C(F)(F)F)c3)n2)cc1` it was 0.05%; in that of `Cc1nc(-c2ccccc2)n2nc(NCCCN3CCOCC3)ncc12`, -0.82%.

In the case of `Nc1nccc(C#Cc2cncnc2Nc2ccc(OCc3cccc(F)c3)c(Cl)c2)n1`, the inhibition was found to be 1.29%. Same read-out and setting: in the case of `C[C@@H](Oc1cc(-n2cnc3ccc(OCC4CCN(C)CC4)cc32)sc1C(N)=O)c1ccccc1C(F)(F)F` it was 18.7%. As to `N#Cc1c(NC(=O)c2ccccc2F)sc2c1CCCC2`, the inhibition was 0.9%.

Consider `Nc1nccc(-c2c(-c3ccc(F)cc3)ncn2CCCN2CCOCC2)n1`, for which the inhibition amounted to 1.45%.

For the compound `COc1cccc(-n2ncc3c(N/N=C/c4ccc(C)cc4)ncnc32)c1`, the inhibition is 1.21%. Consider `C[C@@H](Oc1cc(-n2cnc3ccc(OC[C@@H](O)CO)cc32)sc1C(N)=O)c1ccccc1Cl`, for which the inhibition was determined as 2.14%. Same read-out and setting: next, `Cc1cc(-c2ccccn2)cc(C)c1/C=C/c1cncc(-c2nn[nH]n2)c1`: 1.73%; `Cc1ccc2c(-c3ccnc(Nc4cccc(C(F)(F)F)c4)n3)c(-c3ccccc3)nn2n1`: 1.05%; `CCn1c(-c2nonc2N)nc2ccc(F)cc21`: 0.08%. Regarding `COc1cccc(-n2ncc3c(N/N=C/c4ccc(S(C)(=O)=O)cc4)ncnc32)c1`, the inhibition is -0.52%. The same measure, in the same setting: in the case of `Cc1ccc2c(c1)/C(=N/Nc1ccc(S(N)(=O)=O)cc1)C(=O)N2` it was 0.77%; in that of `Cc1cc(Cl)cc2c1NC(=O)C2=NNc1ccc(S(N)(=O)=O)cc1`, 0.03%. On the same count and under the same terms, in the case of `Nc1ccc(C#Cc2cncnc2Nc2ccc(OCc3cccc(F)c3)c(Cl)c2)cc1` it was 0.21%; in that of `Oc1cccc(-c2nc(-c3ccccc3)[nH]c2-c2ccncc2)c1`, 0.8%. On the same count and under the same terms, next, `O=C1Nc2ccc(-c3cccnc3)cc2C1=Cc1cc(Br)c(O)c(Br)c1`: 6.4%.

A further experiment shares this target. The settings on record: at 1 µM.
`Cc1ccc(Nc2ccnc(Nc3cccc(C(N)=O)c3)n2)cc1O`: the inhibition came out at 1.49%. For the compound `CN(c1ccc(NC(=O)Nc2ccc(OC(F)(F)F)cc2)cc1)c1ccnc(Nc2cccc(S(N)(=O)=O)c2)n1`, the inhibition is -0.84%. The same measure, in the same setting: in the case of `CN1CCN(C(=O)c2ccc(NC(=O)Nc3ccc(N(C)c4ccnc(Nc5ccc(CS(C)(=O)=O)cc5)n4)cc3)cc2)CC1` it was -0.28%; in that of `NS(=O)(=O)c1ccc(N/N=C2\C(=O)Nc3ccc(Cl)cc32)cc1`, 2.42%. Still for that read-out and setting: in the case of `c1ccc(Nc2ncc(-c3ccccc3)o2)cc1` it was 3.45%; in that of `CS(=O)(=O)CCNCc1nc(-c2ccc3ncnc(Nc4ccc(OCc5cccc(C(F)(F)F)c5)cc4)c3c2)cs1`, -0.28%. On the same count and under the same terms, in the case of `COC(=O)c1ccc2c(c1)C(=Cc1cc(Br)c(O)c(Br)c1)C(=O)N2` it was 50.9%; in that of `O=C(Nc1ccc(Oc2ccc3[nH]c(NC(=O)c4ccco4)nc3c2)cc1)Nc1cc(C(F)(F)F)ccc1F`, 1.19%; in that of `CC(C)c1ccc(Nc2nccc(-c3cnn4ncccc34)n2)cc1`, 2.45%. With `CS(=O)(=O)Nc1cccc(-c2ccc3c(NC(=O)C4CC4)n[nH]c3c2)c1`, the inhibition came to 0.43%. On the same count and under the same terms, in the case of `COC(=O)Nc1nc2cc(Oc3ccc(NC(=O)Nc4cccc(Br)c4)cc3)ccc2[nH]1` it was 0.21%; in that of `N#Cc1cccc(Nc2nccc(-c3cnn4ncccc34)n2)c1`, 12.4%.

For the compound `NS(=O)(=O)c1ccc(Nc2cc(-c3cccc(O)c3)n[nH]2)cc1`, the inhibition was 1.3%. Regarding `CC(C)c1ccc2c(c1)NC(=O)/C2=N/Nc1ccc(S(N)(=O)=O)cc1`, the inhibition was -0.22%. Still for that read-out and setting: in the case of `Cc1cc(O)cc(C)c1/C=C/c1cncc(C(=O)N(C)C)c1` it was 2.17%. On the same count and under the same terms, in the case of `c1ccc(Cc2nc3ccc(Nc4ncnc5ccccc45)cc3[nH]2)cc1` it was 0.7%; in that of `Cc1ccc(O)cc1Nc1ccnc2ccc(S(C)(=O)=O)cc12`, 1.4%. On the same count and under the same terms, next, `COc1ccc(-c2nn3ncccc3c2-c2ccnc(Nc3cccc(C(F)(F)F)c3)n2)cc1`: 0.66%; `Cc1nc(-c2ccccc2)n2nc(NCCCN3CCOCC3)ncc12`: 0.37%; `Nc1nccc(C#Cc2cncnc2Nc2ccc(OCc3cccc(F)c3)c(Cl)c2)n1`: 1.16%.

As to `C[C@@H](Oc1cc(-n2cnc3ccc(OCC4CCN(C)CC4)cc32)sc1C(N)=O)c1ccccc1C(F)(F)F`, the inhibition is 68.4%. Same read-out and setting: in the case of `N#Cc1c(NC(=O)c2ccccc2F)sc2c1CCCC2` it was 2.11%; in that of `Nc1nccc(-c2c(-c3ccc(F)cc3)ncn2CCCN2CCOCC2)n1`, 0.82%; in that of `COc1cccc(-n2ncc3c(N/N=C/c4ccc(C)cc4)ncnc32)c1`, 3.51%. On the same count and under the same terms, next, `C[C@@H](Oc1cc(-n2cnc3ccc(OC[C@@H](O)CO)cc32)sc1C(N)=O)c1ccccc1Cl`: 19.1%; `Cc1cc(-c2ccccn2)cc(C)c1/C=C/c1cncc(-c2nn[nH]n2)c1`: 2.55%. Still for that read-out and setting: next, `Cc1ccc2c(-c3ccnc(Nc4cccc(C(F)(F)F)c4)n3)c(-c3ccccc3)nn2n1`: 1.72%; `CCn1c(-c2nonc2N)nc2ccc(F)cc21`: 1.85%; `COc1cccc(-n2ncc3c(N/N=C/c4ccc(S(C)(=O)=O)cc4)ncnc32)c1`: 1.73%. Consider `Cc1ccc2c(c1)/C(=N/Nc1ccc(S(N)(=O)=O)cc1)C(=O)N2`, for which the inhibition was 0.99%. Same read-out and setting: in the case of `Cc1cc(Cl)cc2c1NC(=O)C2=NNc1ccc(S(N)(=O)=O)cc1` it was 1.28%. Still for that read-out and setting: in the case of `Nc1ccc(C#Cc2cncnc2Nc2ccc(OCc3cccc(F)c3)c(Cl)c2)cc1` it was 1.21%; in that of `Oc1cccc(-c2nc(-c3ccccc3)[nH]c2-c2ccncc2)c1`, 2.57%; in that of `O=C1Nc2ccc(-c3cccnc3)cc2C1=Cc1cc(Br)c(O)c(Br)c1`, 37.6%.
